# Measurements published in PubChem BioAssay (NCATS).
# Inconclusive results are not listed. Active and inactive are the calls of the source. Unless noted, calls follow the shape of the full dose curve.
# Experiments:
# [1] = test system: HIV-1 nucleocapsid protein NCp7 (binding to TG oligonucleotide); experiment: HIV Nucleocapsid (AID 346; call rule not given here;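 also: potency is read from the fitted curve at half-maximal effect; potency is for inhibitors that block NC binding and lower polarization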); details: HIV-1 NC / fluorescein-TGTGTGTG probe, fluorescence polarization
# How it was run: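 Fluorescence polarization readout: labelled TG4xF oligo (10 nM) with 100 nM nucleocapsid protein, high-salt (250mM NaCl) Hepes pH 7.5 buffer containing zinc and fresh reducing agents. Compounds added by pin tool; incubation 1 hr, room temperature.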
# [2] = biological target: Lysosomal acid glucosylceramidase (Homo sapiens) (UniProt P04062); experiment: Glucocerebrosidase-p2 (AID 348; in the data active = potency below about 10 µM; also: potency is read from the fitted curve at half-maximal effect); details: purified GBA, blue fluorogenic substrate, 40 min
# How it was run: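 Compounds titrated from 0.6 nM upwards against 0.2 nM enzyme in pH 5.9 citric acid/KH2PO4, taurocholate, tween-20; blue fluorogenic substrate 80 uM, 40 min room temperature, stopped and read Ex 365/Em 440 for AC50.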
# [3] = AP1 Signaling Pathway (AID 357; active = well fitted curve in either direction with a large enough effect, not every such curve was filed as active;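 also: ME-180 reporter cells stimulated with EGF at its EC50 level; % is scaled to controls: 0 for no effect and ±100 for the full control effect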)
# How it was run: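 A ratiometric CCF4 readout (405 nm excitation; 460 and 530 nm emission) quantified AP-1-driven beta-lactamase in ME-180 cells after 5 h with compound and EC50 EGF; AC50 values were derived for activators and inhibitors.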
# [4] = biological target: Cytochrome P450 1A2 (Homo sapiens) (UniProt P05177); experiment: p450-cyp1a2 (AID 410); also: potency is read from the fitted curve at half-maximal effect;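 as to activity change, negative = inhibition: -100% = full effect of reference inhibitor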
# How it was run: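 Luminescent readout of luciferin formed from Luciferin-ME by human CYP1A2; data normalized against complete inhibition by 57 uM furafylline. Enzyme 20nM, substrate 100uM at Km, 100mM KPO4 buffer, 60 min reaction at room temperature.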
# [5] = Stat Signaling Pathway (AID 446; active = well fitted curve in either direction with a large enough effect, not every such curve was filed as active;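 also: ME-180 cervical cancer cells given 40 pM IL-6 alongside compound; SIE-controlled beta-lactamase reporter measured as 460/530 nm FRET emission ratio; % is scaled to controls: 0 for no effect and ±100 for the full control effect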)
# How it was run: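 Reporter line: ME-180 cervical carcinoma, SIE-beta-lactamase. Treatment: compound with 40 pM IL-6, 5 hrs, 37 C, in low-serum OPTI-MEM with 10 mM HEPES pH 7.3. Detection: 460/530 nm fluorescence.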
# [6] = biological target: Glucocorticoid receptor (Homo sapiens) (UniProt P04150); experiment: GR-EFC Redistribution (AID 451); details: CHO-K1 GR-EFC translocation, beta-gal luminescence, 2 h; also: potency is read from the fitted curve at half-maximal effect
# How it was run: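 CHO-K1 cells expressing nuclear EA and GR-ED fragments of b-gal; compounds titrated up to 46 uM final, 2 h at 37 C. GR nuclear translocation read as complemented b-gal luminescence after 1 h RT detection.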
# [7] = biological target: Mitogen-activated protein kinase 10 (Mus musculus) (UniProt Q61831); experiment: JNK3 AlphaScreen Assay (AID 530; active = well fitted curve in either direction with a large enough effect, not every such curve was filed as active;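 also: kinase came from lysate of stimulated human HepG2 cells; signal reports phosphorylation of biotinylated GST-cJun 1-79 at Ser73 with 10 µM ATP; % is scaled to controls: 0 for no effect and ±100 for the full control effect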)
# How it was run: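 Pre-activated (IL-1β/TNFα) JNK3 in HepG2 lysates phosphorylates biotin-GST-cJun(1-79), 10 uM ATP; anti-phospho-cJun(Ser73) AlphaScreen read at room temperature, pH 7.6 Tris buffer. Compounds pre-incubated 15 min as titrations.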
# [8] = biological target: 3',5'-cyclic-AMP phosphodiesterase 4B (Homo sapiens) (UniProt Q07343); experiment: qHTS Assay for Inhibitors of PDE-IV (AID 607; active = well fitted activation curve with a large enough effect in the main read-out, with a control signal flat, not every such curve was filed as active; also: % of control where 0% means no effect)
# How it was run: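 Cell-based read-out of cAMP via a modified cyclic nucleotide-gated channel and membrane potential dye (535/590 nm) in HEK293 cells expressing PDE4 endogenously. Compounds tested up to 22.9 uM final; 100 uM RO 20-1724 reference.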
# [9] = biological target: Cytochrome P450 3A4 (Homo sapiens) (UniProt P08684); experiment: qHTS Assay for Activators of Cytochrome P450 3A4 (AID 885; active = well fitted curve in the direction sought with a large enough effect; an effect the other way counts as inactive or inconclusive; also: nearly all actives have a fitted effect of over 65% in size; also: potency is read from the fitted curve at half-maximal effect)
# How it was run: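 Signal was normalized against complete inhibition by 57 uM ketoconazole. The reaction used 20nM CYP3A4 with 25uM Luciferin-PPXE, 10-min compound preincubation and a 60-min NADPH-supported step at RT.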
# [10] = Primary qHTS for small molecule stabilizers of the endoplasmic reticulum resident proteome: Secreted ER Calcium Modulated Protein (SERCaMP) assay (AID 1508630; active = well fitted curve in the direction sought with a large enough effect; an effect the other way counts as inactive or inconclusive; also: % is scaled to controls: 0 for no effect and ±100 for the full control effect)
# How it was run: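 GLuc-SERCaMP-expressing SH-SY5Y cells, pretreated 16 h with compound, are challenged with thapsigargin to empty ER calcium stores; after 4 h, coelenterazine is added directly to the medium and luminescence is imaged.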
# [11] = biological target: Cytochrome P450 3A4 (Homo sapiens) (UniProt P08684); experiment: qHTS Assay for Inhibitors and Substrates of Cytochrome P450 3A4 (AID 884; active = well fitted curve in the direction sought with a large enough effect; an effect the other way counts as inactive or inconclusive; also: % is scaled to controls: 0 for no effect and ±100 for the full control effect; nearly all actives have a fitted effect of over 50% in size)
# How it was run: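 20 nM human CYP3A4 with 25 uM Luciferin-PPXE (at KM) in 200 mM KPO4, preincubated 10 min with compound; NADPH regeneration started a 60 min RT reaction. Luciferin detected by luminescence, normalized to 57 uM ketoconazole as full inhibition.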
# [12] = qHTS Assay for Lipid Storage Modulators (AID 1519); details: Drosophila S3 cells, BODIPY lipid droplet/cell ratio, laser cytometry, cells loaded with oleic acid
# How it was run: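 Cells seeded at 5,000 per well were treated with compounds over a concentration series and loaded with oleic acid (400 uM, as added). Lipid droplet fluorescence (488 nm excitation, 500-530 nm channel) was read by laser-scanning cytometry and normalized to 20 uM Triacsin C.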
# [13] = biological target: Ubiquitin carboxyl-terminal hydrolase 1 (Homo sapiens) (UniProt O94782); experiment: Inhibitors of USP1/UAF1: Pilot qHTS (AID 504865; active = well fitted curve in the direction sought with a large enough effect; an effect the other way counts as inactive or inconclusive;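 also: rhodamine fluorescence freed from ubiquitin-rhodamine substrate followed over time; top concentration of the series differs between compounds; % is scaled to controls: 0 for no effect and ±100 for the full control effect; nearly all actives have a fitted effect of over 35% in size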)
# How it was run: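 1nM USP1/UAF1 + cpd, 15 min RT; start w/ Ub-Rho 150nM final; kinetic FL 480/540 nm, 6 reads q60 s. Buffer 50mM HEPES pH 7.8, 0.5mM EDTA, 1mM TCEP, 0.01% Tween-20, 0.1 mg/ml BSA.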
# [14] = measured here: cell count channel max response
# [15] = measured here: lipid channel max response
# Sequence of 3',5'-cyclic-AMP phosphodiesterase 4B (Homo sapiens) (Q07343 whole entry, looked up): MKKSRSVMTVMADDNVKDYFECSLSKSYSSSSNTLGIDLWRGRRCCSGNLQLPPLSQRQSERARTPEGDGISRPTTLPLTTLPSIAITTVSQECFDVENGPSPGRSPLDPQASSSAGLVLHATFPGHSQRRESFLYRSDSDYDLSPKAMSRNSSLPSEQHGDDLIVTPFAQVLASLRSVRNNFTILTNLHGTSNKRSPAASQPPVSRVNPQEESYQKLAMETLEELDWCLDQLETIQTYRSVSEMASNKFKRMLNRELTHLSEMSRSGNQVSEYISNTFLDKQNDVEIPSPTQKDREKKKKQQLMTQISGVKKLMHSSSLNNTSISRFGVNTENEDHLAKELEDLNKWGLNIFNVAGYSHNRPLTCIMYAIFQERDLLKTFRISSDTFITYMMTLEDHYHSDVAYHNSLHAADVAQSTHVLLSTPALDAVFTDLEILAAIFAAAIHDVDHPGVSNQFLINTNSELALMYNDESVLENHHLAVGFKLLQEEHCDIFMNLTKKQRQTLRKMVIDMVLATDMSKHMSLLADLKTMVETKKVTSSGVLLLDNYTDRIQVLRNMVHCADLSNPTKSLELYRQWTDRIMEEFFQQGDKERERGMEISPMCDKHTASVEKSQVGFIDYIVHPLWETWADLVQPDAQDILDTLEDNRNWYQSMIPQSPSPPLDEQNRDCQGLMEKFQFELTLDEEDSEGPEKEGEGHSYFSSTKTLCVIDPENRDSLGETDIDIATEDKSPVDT
# Sequence of Cytochrome P450 3A4 (Homo sapiens) (P08684 whole entry, looked up): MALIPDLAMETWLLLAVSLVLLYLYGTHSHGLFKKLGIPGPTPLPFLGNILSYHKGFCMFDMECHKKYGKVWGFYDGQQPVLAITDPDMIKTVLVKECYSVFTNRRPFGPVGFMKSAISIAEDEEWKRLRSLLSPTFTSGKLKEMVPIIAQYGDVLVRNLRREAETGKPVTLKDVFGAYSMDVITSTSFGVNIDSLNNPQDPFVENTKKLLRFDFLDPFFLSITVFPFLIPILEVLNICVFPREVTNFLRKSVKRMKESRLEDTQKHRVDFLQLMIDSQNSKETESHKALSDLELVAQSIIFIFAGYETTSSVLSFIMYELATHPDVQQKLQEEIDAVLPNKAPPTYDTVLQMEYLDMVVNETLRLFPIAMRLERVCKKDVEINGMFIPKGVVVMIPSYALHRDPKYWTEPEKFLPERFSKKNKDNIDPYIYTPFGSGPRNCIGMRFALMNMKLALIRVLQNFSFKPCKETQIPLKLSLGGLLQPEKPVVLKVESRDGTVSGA
# Sequence of Lysosomal acid glucosylceramidase (Homo sapiens) (P04062 whole entry, looked up): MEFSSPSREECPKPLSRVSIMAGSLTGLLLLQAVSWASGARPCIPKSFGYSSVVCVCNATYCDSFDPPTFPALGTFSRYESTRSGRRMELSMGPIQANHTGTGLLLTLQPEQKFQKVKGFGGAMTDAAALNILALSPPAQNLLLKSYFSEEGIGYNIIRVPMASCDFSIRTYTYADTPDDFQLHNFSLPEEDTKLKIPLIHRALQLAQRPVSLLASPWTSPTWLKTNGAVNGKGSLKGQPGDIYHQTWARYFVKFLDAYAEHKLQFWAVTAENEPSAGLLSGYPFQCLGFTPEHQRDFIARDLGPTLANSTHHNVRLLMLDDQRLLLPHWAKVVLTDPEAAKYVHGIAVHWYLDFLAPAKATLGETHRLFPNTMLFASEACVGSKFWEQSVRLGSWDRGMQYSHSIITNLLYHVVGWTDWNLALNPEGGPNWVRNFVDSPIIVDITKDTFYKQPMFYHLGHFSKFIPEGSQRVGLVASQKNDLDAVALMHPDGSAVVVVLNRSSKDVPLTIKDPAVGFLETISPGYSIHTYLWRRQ
# Sequence of Glucocorticoid receptor (Homo sapiens) (P04150 whole entry, looked up, the tested form may be a part): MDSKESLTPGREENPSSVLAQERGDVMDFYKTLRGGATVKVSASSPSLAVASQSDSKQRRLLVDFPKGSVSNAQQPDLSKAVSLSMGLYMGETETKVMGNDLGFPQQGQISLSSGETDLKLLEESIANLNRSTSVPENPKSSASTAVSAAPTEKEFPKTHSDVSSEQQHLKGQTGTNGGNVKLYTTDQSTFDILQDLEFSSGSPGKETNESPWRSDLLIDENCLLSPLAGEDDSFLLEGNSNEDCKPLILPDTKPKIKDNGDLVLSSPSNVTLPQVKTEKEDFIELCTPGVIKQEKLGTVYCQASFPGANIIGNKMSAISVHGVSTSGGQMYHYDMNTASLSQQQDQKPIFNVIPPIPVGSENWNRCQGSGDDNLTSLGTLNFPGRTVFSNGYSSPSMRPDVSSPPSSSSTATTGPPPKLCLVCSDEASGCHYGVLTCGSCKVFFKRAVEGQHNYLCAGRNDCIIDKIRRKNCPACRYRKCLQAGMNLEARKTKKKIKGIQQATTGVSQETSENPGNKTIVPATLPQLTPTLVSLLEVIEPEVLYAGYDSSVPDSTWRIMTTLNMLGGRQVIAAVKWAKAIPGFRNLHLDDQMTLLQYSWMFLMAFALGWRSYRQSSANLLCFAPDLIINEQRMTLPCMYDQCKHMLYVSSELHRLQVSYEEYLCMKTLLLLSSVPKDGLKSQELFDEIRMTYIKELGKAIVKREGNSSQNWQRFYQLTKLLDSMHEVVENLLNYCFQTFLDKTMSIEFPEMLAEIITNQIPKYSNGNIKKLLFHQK
# Sequence of Cytochrome P450 1A2 (Homo sapiens) (P05177 whole entry, looked up): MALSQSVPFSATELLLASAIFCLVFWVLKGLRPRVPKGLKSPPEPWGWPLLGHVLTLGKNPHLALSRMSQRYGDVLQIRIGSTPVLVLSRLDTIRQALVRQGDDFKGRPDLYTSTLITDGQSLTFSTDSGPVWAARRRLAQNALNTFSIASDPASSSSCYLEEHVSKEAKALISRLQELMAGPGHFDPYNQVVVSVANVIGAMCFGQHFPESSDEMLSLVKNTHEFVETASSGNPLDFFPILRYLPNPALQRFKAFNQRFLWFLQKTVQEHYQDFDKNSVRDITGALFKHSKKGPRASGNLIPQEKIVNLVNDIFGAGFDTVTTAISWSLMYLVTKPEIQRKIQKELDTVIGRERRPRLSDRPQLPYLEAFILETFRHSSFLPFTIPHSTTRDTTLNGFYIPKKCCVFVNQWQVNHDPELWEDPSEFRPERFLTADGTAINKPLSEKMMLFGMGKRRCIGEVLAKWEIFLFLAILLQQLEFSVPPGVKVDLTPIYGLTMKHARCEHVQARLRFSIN
# Sequence of Ubiquitin carboxyl-terminal hydrolase 1 (Homo sapiens) (O94782 whole entry, looked up): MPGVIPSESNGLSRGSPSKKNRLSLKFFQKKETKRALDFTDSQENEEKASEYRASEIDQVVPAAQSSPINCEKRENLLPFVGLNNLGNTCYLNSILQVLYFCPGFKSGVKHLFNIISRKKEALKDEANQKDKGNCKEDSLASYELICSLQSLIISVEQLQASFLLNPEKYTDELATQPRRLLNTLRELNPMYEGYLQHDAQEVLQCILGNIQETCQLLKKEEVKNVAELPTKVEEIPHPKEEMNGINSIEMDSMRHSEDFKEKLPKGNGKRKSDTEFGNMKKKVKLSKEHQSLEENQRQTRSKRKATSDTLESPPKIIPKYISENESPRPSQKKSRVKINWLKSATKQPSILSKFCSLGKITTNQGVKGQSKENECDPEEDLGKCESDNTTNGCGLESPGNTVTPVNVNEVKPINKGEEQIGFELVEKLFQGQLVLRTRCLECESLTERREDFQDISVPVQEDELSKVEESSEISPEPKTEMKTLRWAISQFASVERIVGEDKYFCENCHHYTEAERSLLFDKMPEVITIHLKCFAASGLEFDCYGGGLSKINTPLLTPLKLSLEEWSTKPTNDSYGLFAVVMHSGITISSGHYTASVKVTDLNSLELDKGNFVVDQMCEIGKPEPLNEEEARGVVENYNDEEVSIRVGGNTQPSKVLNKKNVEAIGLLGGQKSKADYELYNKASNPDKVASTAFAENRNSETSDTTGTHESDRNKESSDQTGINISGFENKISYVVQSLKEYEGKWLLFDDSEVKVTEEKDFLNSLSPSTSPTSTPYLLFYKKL
smiles,measurement,setting,value
O=C(Oc1ccccc1)N1CCC[C@@]2(CCN(Cc3ccccc3)C2)C1,Potency,[1],> 20 µM (inactive)
same,Potency,[2],> 11.4 µM (inactive)
same,outcome,[3],inactive
same,Potency,[4],15.8 µM (active)
same,outcome,[5],inactive
same,Potency,[6],> 46 µM (inactive)
same,outcome,[7],inactive
same,Potency,[8],inactive
same,Potency,[9],inactive
same,outcome,[10],inactive
O=C(Nc1ccccc1)N1CCCC2(CCN(C(=O)Oc3ccccc3)CC2)C1,Potency,[1],> 20 µM (inactive)
same,Potency,[2],> 11.4 µM (inactive)
same,outcome,[3],inactive
same,Potency,[4],25.1 µM (active)
same,outcome,[5],inactive
same,Potency,[6],> 46 µM (inactive)
same,Potency,[9],inactive
same,outcome,[10],inactive
O=C(Oc1ccccc1)N1CCC2(CCN(Cc3nccs3)CC2)CC1,Potency,[1],> 20 µM (inactive)
same,outcome,[3],inactive
same,Potency,[4],inactive
same,outcome,[5],inactive
same,Potency,[6],> 46 µM (inactive)
same,outcome,[7],inactive
same,Potency,[8],inactive
same,Potency,[11],inactive
same,Potency,[9],25.1 µM (active)
same,outcome,[10],inactive
COc1ccc2cc1Oc1ccc(cc1)C[C@H]1c3cc(c(OC)cc3CCN1C)Oc1c(OC)c(OC)cc3c1[C@@H](C2)N(C)CC3,"activity change, negative = inhibition",[12]; at 25.7 µM (top of the series),-4.24% (inactive)
same,max response,[12]; [14],-9.67%
same,max response,[12]; [15],-10.6%
CCC1CN2CCc3cc(OC)c(OC)cc3C2CC1CC1NCCc2cc(OC)c(OC)cc21 (stereo unspecified),"activity change, negative = inhibition",[12]; at 57.5 µM (top of the series),7.1% (inactive)
same,max response,[12]; [14],-0.174%
same,max response,[12]; [15],8%
C[C@]12CC[C@H](O)CC1=CCC1C2CC[C@]2(C)C(=O)CC[C@@H]12 (stereo partly specified),"activity change, negative = inhibition",[12]; at 57.5 µM (top of the series),0.778% (inactive)
same,max response,[12]; [14],-17.2%
same,max response,[12]; [15],-14.9%
same,Potency,[13],inactive
CS(=O)(=O)N1CCC2(CCCN(Cc3ccncc3)C2)CC1,Potency,[1],> 20 µM (inactive)
same,Potency,[2],> 11.4 µM (inactive)
same,outcome,[3],inactive
same,Potency,[6],> 46 µM (inactive)
same,outcome,[7],inactive
same,Potency,[8],inactive
same,outcome,[10],inactive
CC(C)C[C@H]1C(=O)N2CCCC2[C@]2(O)O[C@](NC(=O)[C@@H]3C=C4c5cccc6[nH]c(Br)c(c56)C[C@H]4N(C)C3)(C(C)C)C(=O)N12 (stereo partly specified),"activity change, negative = inhibition",[12]; at 57.5 µM (top of the series),-0.407% (inactive)
same,max response,[12]; [14],-32%
same,max response,[12]; [15],-33.2%
O=C(NC[C@@H]1CCCCN1)c1cc(OCC(F)(F)F)ccc1OCC(F)(F)F,"activity change, negative = inhibition",[12]; at 25.7 µM (top of the series),-0.787% (inactive)
same,max response,[12]; [14],-18.7%
same,max response,[12]; [15],-19.7%
